# Source: PubChem (Broad Institute)
# Tgondii IFNg: blocks Toxoplasma gondii growth in the presence of IFN-gamma; activity change, negative = inhibition, % (no concentration beside the values); hit rate 3.8% among 69,000; Toxoplasma gondii growth in IFN-gamma-treated host cells; active compounds read low; in the data active means activity change below about -70%, passing the limit was not always enough;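 further: host cells are HeLa cells infected with Toxoplasma gondii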
# Hits are given with their value; i = inactive; ! = not active in a repeat. The sample as a whole holds a higher share of hits than the screen did.
SMILES,Tgondii IFNg
O=C(c1cccc(F)c1)N1C[C@@H]2OCCN(c3ncccn3)[C@H]2C1,i
Cc1cc(=O)n(CC(=O)NCCN2C(=O)CSC2=O)c2ccccc12,i
CN1CCN(c2ncnc3ccc(-c4cccc(-c5ccn[nH]5)c4)cc23)CC1,-79.2
CCOC(=O)Nc1nc2ccccc2[nH]1,i
C=CCOCc1cncc2c1CCN(C(=O)c1ccc[nH]1)C2,i
Fc1cnc(N2CC[C@@H]3[C@H]2CCN3c2nncs2)nc1,i
O=C1CCN(Cc2ccccc2)CCN1CCc1noc(CSc2ncn[nH]2)n1,i
COc1ccc(S(=O)(=O)Nc2ccc3c(c2)C(=O)N([C@H](C)CO)C[C@H](C)[C@H](CN(C)Cc2ccc(C(F)(F)F)cc2)OCCCC[C@H](C)O3)cc1,-110.9
CCOCC(=O)NCCc1csc(-c2ccc(F)cc2)n1,i
CCN(CC)C(=O)Sc1nc2cc(Cl)ccc2s1,i
O=C(Nc1ccc(N2CCOCC2)cc1)c1cn2c(n1)CSCC2,i
O=C(CCC(=O)NC1CCCCCCC1)NCC(O)c1ccccc1 (centres undefined),i
CO[C@@H]1CN(C)C(=O)c2cc(NC(=O)C3CC3)ccc2OC[C@H](C)N(Cc2cc(F)ccc2F)C[C@@H]1C,i
CS(=O)(=O)N1CCO[C@H]2[C@@H](OCc3ccccn3)CC[C@H]21,i
CCOc1ccccc1C(=O)N1CCC2(CC1)Nc1ccccc1-n1cccc12,i
Cc1nc(-c2ccc(Cl)cc2)sc1CCNC(=O)COc1ccccc1,i
Cc1noc(C)c1CN1CCn2c(CN(C)C(C)C)cnc2C1,i
O=C(NC(c1nccs1)C1CCCN(Cc2cccc(F)c2)C1)c1ccccc1 (centres undefined),i
COCCCn1c(SCC(=O)c2ccc(Cl)cc2)nnc1-c1csc(C)n1,i
Cc1cccc(Nc2nc(-c3nnc(-c4ccccc4)o3)nc3ccccc23)c1,i
O=C(NCCc1csc(-c2ccccc2)n1)C1CCN(S(=O)(=O)c2cccc(Cl)c2)CC1,i
C[C@@H]1CCCCO[C@H](CN(C)Cc2ccncc2)[C@@H](C)CN([C@H](C)CO)C(=O)c2cc(NS(=O)(=O)c3ccc(Cl)cc3)ccc2O1,i
CN(Cc1cnc2c(-c3ccccc3)cnn2c1)Cc1cccc2ncccc12,i
CN(C)c1ccc(C(=O)NCc2cccnc2)cc1,i
Cc1ccc(F)cc1-n1c(-c2ccn[nH]2)n[nH]c1=O,i
SMILES,Tgondii IFNg
O=C(Cn1ncc2c(N3CCN(c4ccccn4)CC3)ncnc21)Nc1ccc(F)c(Cl)c1,i
O=C(c1ccco1)N1CC[C@@H]2CN(C3CCOCC3)CCO[C@H]2C1,i
Cc1c2oc3c(C)ccc(C(=O)OC(C)C4NC(=O)C(C(C)C)N(C)C(=O)CN(C)C(=O)C5CCCN5C(=O)C(C(C)C)NC4=O)c3nc-2c(C(=O)OC(C)C2NC(=O)C(C(C)C)N(C)C(=O)CN(C)C(=O)C3CCCN3C(=O)C(C(C)C)NC2=O)c(N)c1=O (centres undefined),-82.7
Cn1nc2c(c1C(=O)Nc1ccc(N3CCCCC3)c(F)c1)CCCC2,-95
CCS(=O)(=O)N1CCC2(Cc3ccccc3NC2=O)C1 (centres undefined),i
NC(=O)C1(N2CCCCC2)CCN(c2ncc(S(=O)(=O)c3ccccc3)c(N)n2)CC1,i
c1ccc(C[C@H]2CN3CCC[C@H]3CN2Cc2nc3ccccc3[nH]2)cc1,i
O=C(NCc1ccccc1)c1nc2c(o1)CN(Cc1ccccc1)C2,i
Cc1cccc(Nc2nc(C(=O)NCc3ccc(N(C)C)cc3)nc3ccccc23)c1,-78.1
C=CCNC(=O)[C@@H]1CCCC[C@@H]1C(=O)N1CCN(CCC)CC1,i
CCOc1ccccc1NC(=O)c1nnn(Cc2nc(-c3ccc(OC(C)C)cc3)oc2C)c1C,i
CCS(=O)(=O)N1CCc2cc(OC)c(OC)cc2C1c1ccc(OC)c(OC)c1 (centres undefined),i
CNC(=O)c1ccc(Nc2ncc(C(F)(F)F)c(NCc3nccnc3N(C)S(C)(=O)=O)n2)cc1,-84.6
C=C(C)[C@@H]1CC[C@]2(C(=O)O)CC[C@]3(C)[C@H](CC[C@@H]4[C@@]5(C)CC[C@H](OC(=O)CC(C)(C)C(=O)O)C(C)(C)[C@@H]5CC[C@]43C)[C@@H]12,-73
C=CCn1c(SCC(=O)OCC)nc2sc3c(c2c1=O)CCc1ccccc1-3,i
O=C(NCCc1csc(-c2ccc(Cl)cc2)n1)c1ccc(F)c(F)c1,i
CCOc1ccc(NC(=S)NC(=O)COc2cc(Cl)c(Cl)cc2Cl)cc1,i
CC(C)N(C)C(=O)C1=NOC2(CCN(C(=O)c3ccccn3)C2)C1 (centres undefined),i
Cc1ccc(=O)n(CC(=O)N2CCC(C(=O)NCCc3ccc(Cl)cc3)C2)n1 (centres undefined),i
COc1cccc(CNC(=O)c2nnn(Cc3nc(-c4ccc(C)cc4)oc3C)c2C)c1,-96
Cc1cc2c(cc1-c1nccn1CCc1nc(-c3cccnc3)no1)OCO2,i
Cc1cccc(-c2cnc(C)nc2C2CCCN(C(=O)/C=C/c3cc(F)ccc3F)C2)c1 (centres undefined),-73.4
Cc1nn(C(=O)Nc2cccc(Cl)c2)c(C)c1Cc1csc2ccc(Cl)cc12,-85
O=C(NNc1nc2cc(F)ccc2n2cccc12)c1cnccn1,-81
N#Cc1ccc(N2CCC3(CC2)CC(Oc2cccnc2)CO3)cc1 (centres undefined),i
SMILES,Tgondii IFNg
Cc1nc(-c2ccc(F)cc2)sc1CCNC(=O)CCc1ccccc1,i
CO[C@@H]1CCN(c2ncc(C)cn2)[C@H]1Cc1ccccc1,i
O=C(Nc1cccc(Cl)c1)N[C@@H]1CC[C@@H](CCn2cc(Cc3ccccc3)nn2)O[C@@H]1CO,-74
CCN1c2cc(C)ccc2-n2cccc2C12CCN(C(=O)NCc1ccc(F)cc1)CC2,-114.2
Cc1nc(-c2ccc(F)cc2)sc1CCNC(=O)c1ccc(Br)cc1,-81.0
NC(=O)N/N=C/c1ccc(Oc2ccc(F)cc2)cc1,i
COc1ccc(O)c(-c2nc3c(C(C)(C)C)cc(C(C)(C)C)c(O)c3o2)c1,-119
CCc1cc(N2CCCC(C)(CO)C2)nc(N(C)C)n1 (centres undefined),i
O=C1OC(CN2CCOCC2)CN1/N=C/c1ccc([N+](=O)[O-])o1 (centres undefined),i
CCCCN(CC)CCCNC(=O)C1=C(C)C(=O)OC12CCN(CC)CC2,i
COc1ccc(O)c(C2=Nc3ccccc3N=C(c3ccccc3)C2)c1,i
O=C1CCC2C(CCN2c2ncc(F)cn2)N1CC1CCOCC1 (centres undefined),i
O=S(=O)(c1ccccc1)N1CC2CN(Cc3ccc(Cl)cc3)C2C1 (centres undefined),-106
CC(C)C(=O)N1CCc2nc(-c3cnn(C)c3)nc(N(C)C)c2C1,i
CSc1ncnc2c1nnn2Cc1ccccc1Cl,i
Cc1cc(NC(=O)CCCC(=O)O)no1,i
O=C(Cn1ncc2c(N3CCN(c4ccccn4)CC3)ncnc21)NCc1cccnc1,i
O=S(=O)(c1ccc2ccccc2c1)N1CCC2(CC1)Nc1ccccc1-n1cccc12,i
CCOc1ccc(NC(=O)CN2C(=O)CCc3cc(S(=O)(=O)N4CCCCC4)ccc32)cc1,i
CN1CCCN(CC2(O)CCNC2)CC1 (centres undefined),-94
CN(CCCC1CCCO1)Cc1cc2n(n1)CCNC2 (centres undefined),i
